Bioassay records deposited in PubChem by National Center for Advancing Translational Sciences (NCATS).
In the library only some 19% were active in any assay of this set; here they are far more common.
HT1080 IDH1KD tx = kills HT-1080 cells with IDH1 knockdown; HT-1080 IDH1 knockdown viability, ATP luminescence, 48 h; actives 2% (n = 360,000); Potency, µM (doses to about 46.1 µM), for the others: at the top dose activity, negative = toxicity, hits mostly cytotoxic; AID 686971;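 also: potency is read from the fitted curve at half-maximal effect; 0% = DMSO wells and -100% = cell-free medium wells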
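Viability of IDH1-knockdown HT-1080 fibrosarcoma cells was assessed by CellTiter-Glo after 48 h at 37 °C with titrated compound; concentration-effect curves were classified by fit quality and response size.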
DT40 TDP1 no CPT = qHTS for Inhibitors of human tyrosyl-DNA phosphodiesterase 1 (TDP1): qHTS in cells in absence of CPT. DT40 Tdp1-/- hTDP1 cells, no CPT, ATP luminescence, 48 h. Potency, µM (top dose mostly 46.2 µM), for inactives: at the top dose activity change, negative = growth inhibition, hits mostly inhibitors. actives 15% (n = 420,000); also: potency is read from the fitted curve at half-maximal effect; nearly all actives have a fitted effect of over 55% in size
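Camptothecin absent (DMSO only). Human TDP1-complemented DT40 knockout cells, 400 cells/well, 37 °C for minimum 48 hr; ATP measured via CellTiter-Glo, 30 min dark incubation, luminescence.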
HT1080NT lethal = kills 2HG-producing HT-1080-NT fibrosarcoma cells | HT-1080-NT fibrosarcoma viability, CellTiter-Glo ATP luminescence, 48 h | Potency, µM (doses to about 46.1 µM), for inactives: at the highest dose activity, negative = less viability, hits mostly cytotoxic | actives 1.6% (n = 360,000);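 also: NT is the 2HG producing partner of a matched IDH1 knockdown line; potency is read from the fitted curve at half-maximal effect; 0% = DMSO-treated cells and -100% = media-only wells without cells; nearly all actives have a fitted effect of over 55% in size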
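A 48-hour cytotoxicity screen used HT-1080-NT cells plated 2 hours before compound delivery. ATP-based CellTiter-Glo luminescence measured viability, normalized to DMSO and no-cell controls.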
DT40 TDP1 CPT = DT40-hTDP1 cell growth loss with CPT. chicken DT40 Tdp1-/-;hTDP1 cells + 20 nM CPT, ATP luminescence, 48 h. Potency, µM (top dose mostly 46.2 µM), for the others: top-dose activity change, negative = growth inhibition, usual class: inhibitors. actives 12% (n = 420,000); also: potency is read from the fitted curve at half-maximal effect; nearly all actives have a fitted effect of over 55% in size
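Chicken DT40 Tdp1-/- cells complemented with human TDP1, 400 cells/well, exposed to compounds plus 20 nM camptothecin for at least 48 h at 37 C; viability read as ATP content by CellTiter-Glo luminescence.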
IL1B secr inh = inflammasome signaling inhibition, IL-1 beta readout; THP-1 LPS/ATP IL-1B secretion, AlphaLISA, 16 h; hits give low values; actives 4.7% (n = 360,000); activity change, % at 57.5 µM; in the data active = activity change below about -50%; inconclusive = mostly about -30% to -49%
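THP-1 cells pretreated 1 hr with compounds (up to 57.5 uM final), then stimulated with LPS (250 ng/mL final) plus ATP (1.25 mM final); secreted IL-1B measured by AlphaLISA after 16 hr, decreased signal indicating inhibition.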
An asterisk follows results filed as active; ? = inconclusive; / = not tested or not shown; [ ] = remark or other dose. Unless noted, calls follow the shape of the dose curve; as a rule, active = well fitted curve in the direction sought with a large enough effect; inconclusive = small, poorly fitted or top-dose-only effect, or another doubt; inactive = no such curve, though single readings can be large; an effect the other way counts as inactive or inconclusive. Unless noted, % is scaled to controls: 0 for no effect and ±100 for the full control effect.

SMILES	HT1080 IDH1KD tx	DT40 TDP1 no CPT	HT1080NT lethal	DT40 TDP1 CPT	IL1B secr inh
C[C@H](NC(=O)c1ccco1)C(=O)N1CCCC1	21.7%	-2.9%	0.6%	-1.1%	-8.3
O=C(Nc1ccc(Br)cc1)C1CC(O)CN1C(=O)Oc1ccccc1 (configuration not stated)	12.9%	-5.2%	-4.3%	4.9%	7.4
CCC1C/C(=C\c2cccnc2)C(=O)/C(=C/c2cccnc2)C1 (configuration not stated)	?	4.61µM*	?	3.26µM*	?
O=C(Nc1cccc(C(F)(F)F)c1)C1Cc2c(-c3ccco3)ccnc2O1 (configuration not stated)	-25.3%	?	-13.5%	16.4µM*	/
CC(=O)Nc1cc2c3ccccc3n(C)c2cc1[N+](=O)[O-]	-9.8%	?	?	?	-18.2
COc1ccc(OC)c(S(=O)(=O)Nc2ccc3c(c2)OCCO3)c1	-7.7%	?	-1.4%	?	-20.0
Cc1cc2oc3c(c(=O)c2cc1C)C1(C(=O)N(C)c2ccccc21)N(CCO)C3=O (configuration not stated)	/	2.2%	/	-22.4%	/
Cc1ccc(CN2CCC[C@]3(N[C@H](c4ccc(C(F)(F)F)cc4)[C@@H]4C(=O)N(Cc5ccccc5)C(=O)[C@@H]43)C2=O)cc1	-22.8%	20.6µM*	-13.2%	20.6µM*	-13.5
O=C(Nc1nnc(-c2ccc3c(c2)CCCC3)o1)c1ccccc1Cl	?	16.4µM*	-9.9%	?	5.8
COc1cccc(C(=O)c2sc(NC(C)C)nc2N)c1	?	?	-23.7%	?	-107.3*
COc1cccc(NC(=O)N(CCCN2CCOCC2)C(C)c2cc3ccccc3o2)c1 (configuration not stated)	-12.4%	?	15.8µM*	?	-4.3
Cc1ccc(C(=O)NCCc2csc(-c3cccc(F)c3)n2)cc1C	/	-19.1%	/	-25.9%	/
CCOC(=O)c1cc(C(C)=O)n2ccccc12	-2.3%	0.8%	-0.2%	-3.0%	-12.5
CC1CCCN(c2nc(N(C)c3ccccc3)nc(N)c2[N+](=O)[O-])C1 (configuration not stated)	-17.2%	?	?	?	?
CN(CCc1ccccc1)C(=O)c1ccc(NC(=O)Cc2ccc(NC(=O)C3CCN(C(=O)C4CCC4)CC3)cc2)cc1	-17.6%	10.3µM*	-5.6%	?	?
COc1ccccc1NC(=O)C(Sc1ccccc1)c1ccccc1 (configuration not stated)	-16.7%	?	0.2%	20.6µM*	16.9
COC(=O)c1cc(CNC(=O)c2ccccn2)cc(NC(=O)c2ccccc2OC)c1	/	?	/	-7.5%[9.04 µM]	/
CC(=O)Nc1cccc(-c2ccnc3c2CC(C)(C(=O)NCc2ccc(N(C)C)cc2)O3)c1 (configuration not stated)	5.17µM*	2.91µM*	?	3.26µM*	9.1
CCn1cnc2cc(NCc3ccc(Br)cc3)ccc21	-8.6%	?	-12.7%	-26.6%	?
COc1cccc2sc(Nc3nnc(-c4ccc(F)cc4)o3)nc12	-24.2%	5.8µM*	-7.3%	5.8µM*	14.5
Cc1cc(-c2ccccc2)nc(N(C)NC(=O)c2c(F)cccc2F)c1S(C)(=O)=O	-3.2%	23.1µM*	-8.0%	?	-19.3
Brc1ccc(CNc2ccc3ncccc3c2)cc1	-10.0%	11.6µM*	-9.6%	20.6µM*	-12.9
S=C(NCc1ccc2c(c1)OCO2)Nc1ccc(-c2nc3ccccc3[nH]2)cc1	?	18.4µM*	?	20.6µM*	?
Cc1ccc(-c2nc3n(n2)C(c2ccccc2C)C=C(c2ccc(Cl)cc2)N3)cc1 (configuration not stated)	/	23.1µM*	/	?	/
CCOC(=O)Cc1c(-c2cccc(Cl)c2)nc2c3ccccc3ccn12	?	20.6µM*	?	?	2.5
SMILES	HT1080 IDH1KD tx	DT40 TDP1 no CPT	HT1080NT lethal	DT40 TDP1 CPT	IL1B secr inh
Cc1ccccc1-n1c(SCc2cc(=O)n3ccccc3n2)nc2[nH]ncc2c1=O	-15.8%	-27.3%	-13.2%	?	-0.2
O=c1[nH]c2ccc(S(=O)(=O)Nc3ccccc3O)cc2[nH]1	-4.5%	1.6%	-0.2%	?	-6.7
COc1cc(F)ccc1-c1cc(C(=O)NCc2ccc(F)cc2)[nH]n1	20.6%	-25.4%	?	?	-19.2
Cc1ccc(S(=O)(=O)Nc2ccccc2C(=O)Nc2nc(-c3ccc(F)cc3)cs2)cc1	?	2.59µM*	?	3.26µM*	-26.0
O=S1(=O)CC(N2CCN(Cc3ccccc3F)CC2)CN1Cc1cn(Cc2ccc(F)cc2)nn1 (configuration not stated)	?	?	-7.1%	-16.0%	-15.9
COc1ccc(Cl)cc1NC(=O)CN(C)CC(=O)Nc1ccc(Br)cc1	?	?	?	?	-88.5*
O=C(CCc1c[nH]c2ccccc12)N1CCN(c2ccc(O)cc2)CC1	13µM*	7.31µM*	?	5.17µM*	30.6
C/C(=N\Nc1cc(Cl)nc(C)n1)c1ccc(Cl)c(Cl)c1	8.2%	-13.6%	10.6%	-11.3%	7.9
OC1(c2cccs2)CN(c2ccccc2)C2=[N+]1CCCC2 (configuration not stated)	3.3%	-3.9%	-8.4%	-0.7%	-86.7*
COc1ccc(-c2[nH]ncc2CN(C)C(C)c2cccs2)c(F)c1 (configuration not stated)	-6.5%	?	2.1%	16.4µM*	-9.8
CC1=C(C#N)C(c2cn(-c3ccccc3)nc2-c2cccs2)C(C#N)=C(C)N1	?	-23.6%	?	-17.9%	-90.4*
CCN(CC(=O)Nc1c(F)cccc1F)C(=O)c1ccc(NC(=O)CC2SC(N3CCCC3)=NC2=O)cc1 (configuration not stated)	4.0%	-17.8%	4.0%	3.6%	6.9
Nn1c(SCC(=O)N2CCOCC2)nnc1-c1ccccc1Cl	10.0%	5.1%	-4.1%	6.0%	13.7
Cc1cc(C)c(Cn2c(=O)[nH][nH]c2=O)cc1Cn1c(=O)[nH][nH]c1=O	0.5%	-4.3%	0.3%	1.4%	-5.1
COC(=O)c1ccc(N(C(=O)CNC(=O)c2ccco2)C(C(=O)NC2CCCC2)c2ccco2)cc1 (configuration not stated)	-0.3%	23.1µM*	-4.9%	?	6.8
COc1ccc2cc(C#N)c(NC(C)C)nc2c1	-0.6%	?	-0.5%	-27.9%	-12.2
NC(=O)c1ccsc1NC(=O)CS(=O)(=O)c1ccc(Cl)cc1	1.6%	?	2.9%	-27.8%	0.8
